# Measurements reported in the supplement of paper PMC10105736.
# Unmarked numbers belong to inactive results.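 Rule for the calls: active = MAPPIT score above the 99th percentile of random reference set scores in the same batch; inactive = at or below it.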
# How the values were obtained:
# Test in all cases: MAPPIT interaction score (arbitrary units); higher = stronger binary interaction signal, active = hit call of the paper
# rux = details: MAPPIT configuration: N-N; pair source set: Finley_Y2H
# ord = details: MAPPIT configuration: N-N; pair source set: Lit-BM-16
# pip = details: MAPPIT configuration: N-N; pair source set: Lit-BS-16
# opa = details: MAPPIT configuration: N-N; pair source set: Finley_Y2H
# prd = details: MAPPIT configuration: N-N; pair source set: Finley_Y2H
# sac = details: MAPPIT configuration: N-N; pair source set: RRS
# orb = details: MAPPIT configuration: N-N; pair source set: DPIM
# otp = details: MAPPIT configuration: N-N; pair source set: screen_2
# ox = details: MAPPIT configuration: N-N; pair source set: Curagen_low_conf
# nos = details: MAPPIT configuration: N-N; pair source set: Curagen_high_conf
# rst = details: pair source set: Lit-BM-16
# ninaD = details: MAPPIT configuration: N-C; pair source set: screen_4
# poly = details: MAPPIT configuration: N-C; pair source set: screen_3
# nw = details: MAPPIT configuration: N-N; pair source set: RRS
# ras = details: MAPPIT configuration: N-N; pair source set: Finley_Y2H
# 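Note: HEK293T cells with Epo stimulation, STAT-responsive firefly luciferase reporter, fold induction versus unstimulated cells divided by the larger fold induction of two negative controls lacking either bait or prey.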
binder,measurement,setting,value
hfp (protein) MGSNDRASRSPRSDDQREISDMPATKRTRSDSGKSTDSKIPYLSQPLYDLKQTGDVKFGPGTRSALLGLLGGALPKLSSEQHDLVSKAKKYAMEQSIKMVLMKQTLAHQQQQLATQRTQVQRQQALALMCRVYVGSISFELKEDTIRVAFTPFGPIKSINMSWDPITQKHKGFAFVEYEIPEGAQLALEQMNGALMGGRNIKVGRPSNMPQAQQVIDEVQEEAKSFNRIYVASIHPDLSEEDIKSVFEAFGPILYCKLAQGTSLHTHKGYGFIEYANKQAMDEAIASMNLFDLGGQLLRVGRSITPPNALACPTTNSTMPTAAAVAAAAATAKIQALDAVASNAVLGLSQNTPVMAAGAVVTKVGAMPVVSAATSAAALHPALAQAAPALLPPGIFQAPTPVAPSLLGVPAGLQPLQAVVPTLPPPALLATPTLPMTVGGVGVGLVPTVATLAGAEASKGAAAAAALSAAANNAAVTAANLSENIKKAHEKQQEELQKKLMDEGDVQTLQQQENMSIKGQSARQLVMQRLMRPVDSRVIILRNMVGPEDVDETLQEEIQEECSKFGTVSRVIIFNEKQTENEDDDEAEIIVKIFVEFSAGAEAMRGKEALDGRFFGGRRVVAELYDQGIFDQGDLSG,MAPPIT interaction score,rux,0.808
Sce (protein) MTSLDPAPNKTWELSLYELQRKPQEVITDSTEIAVSPRSLHSELMCPICLDMLKKTMTTKECLHRFCSDCIVTALRSGNKECPTCRKKLVSKRSLRADPNFDLLISKIYPSREEYEAIQEKVMAKFNQTQSQQALVNSINEGIKLQSQNRPQRFRTKGGGGGGGGGGNGNGAANVAAPPAPGAPTAVGRNASNQMHVHDTASNDSNSNTNSIDRENRDPGHSGTSAASAITSASNAAPSSSANSGASTSATRMQVDDASNPPSVRSTPSPVPSNSSSSKPKRAMSVLTSERSEESESDSQMDCRTEGDSNIDTEGEGNGELGINDEIELVFKPHPTEMSADNQLIRALKENCVRYIKTTANATVDHLSKYLAMRLTLDLGADLPEACRVLNFCIYVAPQPQQLVILNGNQTLHQVNDKFWKVNKPMEMYYSWKKT,MAPPIT interaction score,ord,1.68
Snp (protein) MALIKLARQLGLIDTIYVDGARPDPNNDPEESFNEDEVTEANSVPAKSKKSRKSKRLAMQPYSYVIAVDFEATCWEKQAPPEWREAEIIEFPAVLVNLKTGKIEAEFHQYILPFESPRLSAYCTELTGIQQKTVDSGMPLRTAIVMFNEWLRNEMRARNLTLPKMNKSNILGNCAFVTWTDWDFGICLAKECSRKGIRKPAYFNQWIDVRAIYRSWYKYRPCNFTDALSHVGLAFEGKAHSGIDDAKNLGALMCKMVRDGALFSITKDLTPYQQLNPRFVL,MAPPIT interaction score,pip,-0.236
croc (protein) MHTLFSDQNSFTRHYAQTAAGYGSASAVAAASSASAAAAAHYAYDQYSRYPYSASAYGLGAPHQNKEIVKPPYSYIALIAMAIQNAADKKVTLNGIYQYIMERFPYYRDNKQGWQNSIRHNLSLNECFVKVARDDKKPGKGSYWTLDPDSYNMFDNGSFLRRRRRFKKKDVMREKEEAIKRQAMMNEKLAEMKPLKLMTNGILEAKHMAAHAAHFKKEPLMDLGCLSGKEVSHAAMLNSCHDSLAQMNHLAGGGVEHPGFTVDSLMNVYNPRIHHSAYPYHLNEDNLATVASSQMHHVHHAAAAHHAQQLQRHVAHVAHPLTPGGQGAGGQSSGHSPTTISTPHGPAHGGWYTPETPPSEPVPHNGQQGTPTHPGHNNNNSSSVLNHNGVGNGGGGGGGGGGGSSSVLTSSPTSALGFRDMIFEQNQSCQLDTGSPTGSLQSASPPASASVAAASAAAAAAVISSHHHHHHHHAALSGNLGQLGQLSNLSHYRPHVGHYQEYGIKYGV,MAPPIT interaction score,opa,-0.778
same,MAPPIT interaction score,prd,-0.752
insv (protein) MENQYQRIVSATAREDSQARRSKPLFLNAWSQTSSVDFEVLRSISAPDPQVEVENRALRDKVRYLEAKLQQHKDLLSQIHATSARMQQASSLLAESRPPTPPAVQSHHILTPPSSEICAPAQNPQILDYKIISAPDDADAIEIRLAAESLNSLSTSADSDRLEICLGDENHQQSNHHNSQQQYRISNGIKRDGSSESADTPLQFIKRRKLQEIQLQEEIPRQNIKLPAKPQVKARNGSFTDLNKGQQQNMDNVMVSIGPNNTCVPASVFENINWSVCSLATRKLLVTIFDRETLATHSMTGKPSPAFKDQDKPLKRMLDPGKIQDIIFAVTHKCNASEKEVRNAITTKCADENKMMKIQNVKRRSSGIKHEKENII,MAPPIT interaction score,sac,-0.275
ND-ACP (protein) MSFTQIARSCSRLAATLAPRRVASGILIQSQASRMMHRIAVPSMTSQLSQECRGRWQTQLVRKYSAKPPLSLKLINERVLLVLKLYDKIDPSKLNVESHFINDLGLDSLDHVEVIMAMEDEFGFEIPDSDAEKLLKPADIIKYVADKEDVYE,MAPPIT interaction score,orb,0.0809
H15 (protein) MLLSNQPANTKPQQTPSPSQTQNFKSKLQQQIVSAAAAAAANIANGSSHHHHHQNHHHHHPLNNHHNHNHNQHNISFATDFSIAAIMARGGNAPSSREPSERSLSPASVERYSGQDADDDVDVDVVDCSDSEMPSATAAAAAAATTAAAAAAALQAQQQARQALRVAQQQQQQQQQQRQQTHHHATTGKQQRQHHNHHSSNTNNSSNSGNSNTNSKSSSQRGRSAAAVGAAATPSPPPPPPSQSPEELERLSPEESPAQQPTPKIVGSCNCDDLTPVQCHLETKELWDKFHELGTEMIITKSGRRMFPTVRVSFSGPLRQIQPADRYAVLLDVVPLDSRRYRYAYHRSSWLVAGKADPPPPSRIYAHPDCPLSPEALRKQVVSFEKVKLTNNEMDKSGQVVLNSMHRYQPRIHLVRLSHGQSIPGSPKELQDMDHKTFVFPETVFTAVTAYQNQLITKLKIDSNPFAKGFRDSSRLSDFDRDPMDAFFFDQHMRTAPLRFFPDPLMSQLTPQEADAASMALLEKARQHLQMFGRSPYTEMLLPHLYQRSAAPPPPPPAPHLSAFQLGMWQQQWPQLTAGFLASANQQAALALAAAGANRTPPPSMAVAPPAPATPTSSCGSASPDLRARPQLNHYPQRFSPYQVPQHQASPPASNRAESP,MAPPIT interaction score,otp,0.104
eEF1beta (protein) MAFGDVTTPQGLKELNAFLADNSYISGYTPSKADLSVFDALGKAPSADNVNVARWYRHIASFEAAERAAWSGTPLPQLAGGKPTVAAAAKPAADDDDDVDLFGSDDEEDEEAERIKQERVAAYAAKKSKKPALIAKSSVLLDVKPWDDETDMKEMENNVRTIEMDGLLWGASKLVPVGYGINKLQIMCVIEDDKVSIDLLQEKIEEFEDFVQSVDIAAFNKI,MAPPIT interaction score,ox,0.286
128up (protein) MSTILEKISAIESEMARTQKNKATSAHLGLLKAKLAKLRRELISPKGGGGGTGEAGFEVAKTGDARVGFVGFPSVGKSTLLSNLAGVYSEVAAYEFTTLTTVPGCIKYKGAKIQLLDLPGIIEGAKDGKGRGRQVIAVARTCNLIFMVLDCLKPLGHKKLLEHELEGFGIRLNKKPPNIYYKRKDKGGINLNSMVPQSELDTDLVKTILSEYKIHNADITLRYDATSDDLIDVIEGNRIYIPCIYLLNKIDQISIEELDVIYKIPHCVPISAHHHWNFDDLLELMWEYLRLQRIYTKPKGQLPDYNSPVVLHNERTSIEDFCNKLHRSIAKEFKYALVWGSSVKHQPQKVGIEHVLNDEDVVQIVKKV,MAPPIT interaction score,nos,0.2
rst (protein) MLHTMQLLLLATIVGMVRSSPYTSYQNQRFAMEPQDQTAVVGARVTLPCRVINKQGTLQWTKDDFGLGTSRDLSGFERYAMVGSDEEGDYSLDIYPVMLDDDARYQCQVSPGPEGQPAIRSTFAGLTVLVPPEAPKITQGDVIYATEDRKVEIECVSVGGKPAAEITWIDGLGNVLTDNIEYTVIPLPDQRRFTAKSVLRLTPKKEHHNTNFSCQAQNTADRTYRSAKIRVEVKYAPKVKVNVMGSLPGGAGGSVGGAGGGSVHMSTGSRIVEHSQVRLECRADANPSDVRYRWFINDEPIIGGQKTEMVIRNVTRKFHDAIVKCEVQNSVGKSEDSETLDISYAPSFRQRPQSMEADVGSVVSLTCEVDSNPQPEIVWIQHPSDRVVGTSTNLTFSVSNETAGRYYCKANVPGYAEISADAYVYLKGSPAIGSQRTQYGLVGDTARIECFASSVPRARHVSWTFNGQEISSESGHDYSILVDAVPGGVKSTLIIRDSQAYHYGKYNCTVVNDYGNDVAEIQLQAKKSVSLLMTIVGGISVVAFLLVLTILVVVYIKCKKRTKLPPADVISEHQITKNGGVSCKLEPGDRTSNYSDLKVDISGGYVPYGDYSTHYSPPPQYLTTCSTKSNGSSTIMQNNHQNQLQLQQQQQQSHHQHHTQTTTLPMTFLTNSSGGSLTGSIIGSREIRQDNGLPSLQSTTASVVSSSPNGSCSNQSTTAATTTTTHVVVPSSMALSVDPRYSAIYGNPYLRSSNSSLLPPPTAV,MAPPIT interaction score,rst; MAPPIT configuration: N-C,1.64
same,MAPPIT interaction score,rst; MAPPIT configuration: N-N,0.661
CG5382 (protein) MGLCKCPKRLVTNQFCFEHRVNVCEHCMVQSHPKCIVQSYLQWLRDSDYISNCTLCGTTLEQGDCVRLVCYHVFHWDCLNARQAALPANTAPRGHQCPACSVEIFPNANLVSPVADALKSFLSQVNWGRNGLGLALLSEEQSSSLKAIKPKVASQAAVSNMTKVHHIHSGGERERTKPNGHDAVSPHSVLLMDAFNPPSAGDYASSRRPLLPRQSPIGGTDRDDNKYQRRTPAELFSRWTRRFYAPSSRPPWRRTWFLVTAGILAFVLFVYLMAWLGRGGSDAVDEGWNNPNPQPNHYE,MAPPIT interaction score,ninaD,0.641
GstE14 (protein) MSQPKPILYYDERSPPVRSCLMLIKLLDIDVELRFVNLFKGEQFQKDFLALNPQHSVPTLVHGDLVLTDSHAILIHLAEKFDEGGSLWPQEHAERMKVLNLLLFECSFLFRRDSDFMSATVRQGFANVDVAHHERKLTEAYIIMERYLENSDFMAGPQLTLADLSIVTTLSTVNLMFPLSQFPRLRRWFTAMQQLDAYEANCSGLEKLRQTMESVGSFQFPSSSAVVTEKVE,MAPPIT interaction score,poly,-0.119
CG1161 (protein) MAHKRLFVYAVLLVICYLVGVTWAETAAQTFPAIGTNSNNNSNAQPAPVPAPAAPAAAAPLAKQVSAPTAAPPAKVIGQPVLAAPGKNSSNSSSTTECVCAGALLPRLDANGKELPICAECKCSHVARNTTLIKVVVIIVIWIISILVIYMLFLMCLDPLLNKRVKANYQEHTNEDDEPTPPLPAVNNQELSARANVLNRVGHQQDKWKRQVREQRRHIYDRHTMLN,MAPPIT interaction score,nw,0.0762
peg (protein) MKLSAVLLAIALLALSLVQCLGLPDPSTKCVMECDTQEYRSICAADDKGSTKTYRNLCVMKTENCLQNANFQKISDKECP,MAPPIT interaction score,ras,-1.69
